Source: PubChem
PNC assembly inh – High Content Assay for Compounds that inhibit the Assembly of the Perinucleolar Compartment; PC3M PTB-GFP, PNC prevalence imaging, 16 h; hits give low values; activity change (PNC), negative = inhibition, % at 10 µM; 140,000 compounds, 3.1% hits; AID 2417, 2010;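 active means readout at or below -70, meaning at least 70% loss of cells showing the perinucleolar compartment, a nuclear body marking cancer cells; inconclusive means readout between -30 and a set limit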;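 further: plate controls were DMSO wells for no effect and camptothecin positive control wells for full effect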
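PC3M cells stably expressing PTB-GFP, 750–1000 cells/well, treated 16 h at 37 °C with compound (23 nl of library stock), in duplicate. After paraformaldehyde fixation and Hoechst stain, imaged at 20x; PNC prevalence scored by image analysis.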
HPGD block – qHTS Assay for Inhibitors of HPGD (15-Hydroxyprostaglandin Dehydrogenase); 15-hydroxyprostaglandin dehydrogenase [NAD(+)] (Homo sapiens), P15428; 150,000 compounds, 4.3% hits; purified HPGD, NADH fluorescence kinetic, PGE2 substrate; Potency, µM, for the others: at the top dose activity change, negative = inhibition, hits mostly inhibitors; further: potency means the concentration at half of the fitted maximal effect
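NADH formation kinetics: reaction with 30 uM PGE2 and 1 mM NAD+ (final), 20 nM enzyme, Tris-HCl pH 8 with Tween 20, after 15 min compound preincubation at room temperature. Fluorescence change, last versus first of five reads.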
ALDH1A1 inh – qHTS Assay for Inhibitors of Aldehyde Dehydrogenase 1 (ALDH1A1); 220,000 compounds, 7.3% hits; Purified ALDH1A1, NADH fluorescence, propionaldehyde substrate; Potency, µM (doses to about 75.3 µM), inactives show at the highest dose activity, negative = inhibition, hits mostly inhibitors;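 further: potency means the concentration at half of the fitted maximal effect; plate controls were no enzyme wells and a reference inhibitor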
Target sequence (P00352 whole entry, looked up): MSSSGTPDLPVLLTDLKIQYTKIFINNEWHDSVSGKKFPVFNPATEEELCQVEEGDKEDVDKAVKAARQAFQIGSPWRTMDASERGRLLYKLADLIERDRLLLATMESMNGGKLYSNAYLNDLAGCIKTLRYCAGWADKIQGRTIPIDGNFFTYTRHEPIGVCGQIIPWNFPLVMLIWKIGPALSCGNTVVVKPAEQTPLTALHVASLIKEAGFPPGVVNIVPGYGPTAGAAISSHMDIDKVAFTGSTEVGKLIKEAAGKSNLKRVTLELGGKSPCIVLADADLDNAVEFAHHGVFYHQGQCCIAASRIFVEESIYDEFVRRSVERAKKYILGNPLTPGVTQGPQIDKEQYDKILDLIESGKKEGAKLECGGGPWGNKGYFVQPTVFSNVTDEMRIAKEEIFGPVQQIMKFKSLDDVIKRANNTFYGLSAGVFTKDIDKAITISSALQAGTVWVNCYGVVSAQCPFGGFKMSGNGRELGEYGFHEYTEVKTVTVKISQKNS
Numbers without * were called inactive; u = inconclusive; x = no result given; [ ] = dose if it differs, or a comment. Rows were chosen to be rich in hits. Some 11% of all compounds tested hit in one or more screens of this group. Unless noted, the call rests on the fitted dose curve; in most records, active means well fitted inhibition curve with a large enough effect (not every such curve was filed as active); inconclusive means small, poorly fitted or top-dose-only effect, or another doubt; inactive means no such curve, though single readings can be large or run the other way. Unless noted, on the % scale 0 is the no-effect control and ±100 the full control effect.

SMILES	PNC assembly inh	HPGD block	ALDH1A1 inh
O=C(CN1C(=O)C2CC=CCC2C1=O)N1CCN(c2ccc([N+](=O)[O-])cc2)CC1 (stereo not given)	x	x	25µM*
COc1ccc(N2C(=O)CC(Sc3nc4ccccc4s3)C2=O)cc1 (stereo not given)	x	x	7.9µM*
CC(=O)N(Cc1nc2sc(C)c(C)c2c(=O)[nH]1)C1CCCC1	x	x	-5%
Cc1noc(C)c1C(=O)N1CCC2(CCCN(C(=O)Nc3cccc(C#N)c3)C2)CC1	x	-5%	6%
O=S(=O)(NCCOCCNS(=O)(=O)c1ccccc1)c1ccccc1	-19	-2%	25µM*
Cc1cc(C)n(/N=C/c2cccs2)c(=O)c1C#N	-98*	-4%	3%
COc1nc(-c2ccccc2)c2c(c1C#N)CC(C)(C)OC2	37	-7%	u
Cc1c(CN(C)C(=O)c2sc3cc(Cl)ccc3c2Cl)cnn1C	27	20µM*	u
O=C(NC1CCCC1)C(c1cccnc1)N(C(=O)c1csnn1)C1CC1 (stereo not given)	27	-3%	8%
CCOc1ccc(C2Nc3cccc4cccc(c34)N2)cc1OC	21	-28%	u
Cn1c(=O)c2c(ncn2CC(=O)N/N=C/c2c[nH]c3ccccc23)n(C)c1=O	x	x	5%
CCc1ccc(-c2csc3[n+]2CCN3C(C)=O)cc1	-5	14µM*	u
CC(C)(C)C(=O)NC(=S)NNC(=O)c1ccc(-c2ccccc2)cc1	x	x	-1%
CC1=CC=CC2=NC(=O)CC(C)(C(=O)N(CC(=O)NC3CCCC3)c3ccccc3C)N12 (stereo not given)	-1	u	u
O=C1SC(c2ccccc2)=C/C1=C\N1CCCCC1	-10	-32%	u
Cc1ccnc(NC(=O)Cn2cc([N+](=O)[O-])cn2)c1	x	x	6%
CCCCC(CC(O)COCCC)c1n[nH]c(=S)n1-c1ccccc1 (stereo not given)	x	x	6%
Cc1ccc(C(=O)CSc2nc(C)cc(C)c2C(N)=O)cc1	-88*	-2%	11%
Cc1ccc(S(=O)(=O)/C(C#N)=C/c2c(N3CCC(C(N)=O)CC3)nc3c(C)cccn3c2=O)cc1	-14	3.5µM*	u
Cc1cn(C2CC(N=[N+]=[N-])C(CO)O2)c(=O)[nH]c1=O (stereo not given)	x	-5%	1%
CCCN1C(=O)S/C(=C\c2ccc(N3CCOCC3)cc2C)C1=O	-14	-11%	1.6µM*
CC(C)Cn1c(C(C)C)nc([N+](=O)[O-])c1Sc1ccc(Cl)cn1	u	-22%	22µM*
CC(C)[C@@H](CC(=O)N[C@@H]1CCNC[C@H]1C(=O)N[C@H](CC(=O)N[C@@H](CCC(=O)O)CC(=O)O)Cc1ccccc1)NC(=O)C[C@H](Cc1ccccc1)NC(=O)[C@@H]1CNCC[C@H]1N	x	-9%	1%
Nc1cccc(CN2CCCC2)c1	x	x	7%
O=C(NCCCN1CCN(CCCNC(=O)c2cc([N+](=O)[O-])ccc2Cl)CC1)c1cc([N+](=O)[O-])ccc1Cl	u	-15%	5%
SMILES	PNC assembly inh	HPGD block	ALDH1A1 inh
COc1ccc(CC(=O)NCC(=O)N/N=C/c2ccco2)cc1	u	-10%	u
COc1cc2c(cc1OC)CN(CC(=O)NC(=O)NC(C)(C)C)CC2	x	x	6%
CCn1c(SCC(=O)c2ccc(OC)cc2)nnc1C(C)NC(=O)c1ccc(OC)cc1 (stereo not given)	-18	-16%	12µM*
COc1cccc([C@@H]2Oc3ccc(OC)cc3[C@H](O)[C@H]2O)c1	x	-4%	13%
CCOC(=O)C1C(C(=O)NN)C1C(=O)Nc1ccccc1 (stereo not given)	x	x	-5%
COc1ccc(N2CCN(S(=O)(=O)c3cnc[nH]3)CC2)cc1	x	x	4%
CC(C)c1ccc(NC(=O)N2CCCC2C(=O)Nc2ccc(-n3cnnn3)cc2)cc1 (stereo not given)	x	x	5%
N#Cc1c(/N=C/c2ccco2)sc2c1CCCCC2	-5	-28%	14µM*
O=C(NC(=S)NCc1cccnc1)c1ccccc1	1	-1%	-2%
COc1ccc(C(C)=O)cc1CS(=O)(=O)CC(=O)O	x	x	3%
Cc1c(C(=O)N2CCC(C)CC2)sc2ncnc(N(C)c3ccccc3)c12	11	8.9µM*	u
CC(C)CNC(=O)c1cc([N+](=O)[O-])ccc1N1CCCCC1	50	-9%	0%
Cc1cc(C)n(-c2nnc3n2N=C(c2ccccc2)CS3)n1	-135*	-16%	u
O=C(O)c1ccccc1C(=O)N(Cc1ccccc1)Cc1ccccc1	15	-7%	4%
COC(=O)C/C=C1\c2ccccc2C(OC)C1C (stereo not given)	x	x	-3%[13.5 µM]
Cc1cccc(C)c1OCc1nnc2c3cnn(C)c3ncn12	-22	-11%	u
CCOC(=O)C1=C(C)N(C)C(C)=C(C(=O)OCC)C1c1ccsc1	x	x	2%
COC(=O)c1ccc(C(NC(=O)OCc2ccccc2)/C(=C/[C@@H](C)C(=O)NCc2ccc(-c3ccccc3)cc2)c2cccnc2)cc1 (stereo not given in full)	x	-12%	-3%
O=C(Cn1cnc2ccccc2c1=O)Nc1cccc(-c2nnc3n2CCCCC3)c1	u	-12%	-5%
COc1ccc(-c2noc(=O)n2CC(=O)N2CCC(Cc3ccccc3)CC2)cc1	x	x	25µM*
O=C(c1csnn1)N1CCC2(CCCN(c3ccc(-c4ccccc4)cc3)C2)CC1	x	-13%	-13%
O=C(O)CCSc1nnc(-c2ccncc2)n1-c1ccccc1	-19	-4%	9%
C/C(=N\OC(=O)C1CC1)C1CC1c1ccc(F)cc1 (stereo not given)	x	x	6%
